Test results as given in PubChem BioAssay (NCI).
Compounds without any hit were thinned out: in the full panel of roughly 79,000, 15% have a hit. The source made the active and inactive calls. No stated cut-off is given here; in the data, active means growth inhibition above about 70%; inactive means the rest.

Legend:
[1] = NCI Yeast Anticancer Drug Screen. Data for the rad52 strain (AID 147);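 further: 0% = growth of vehicle-treated control cultures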; conditions: S. cerevisiae rad52 mutant growth inhibition, hits give high values
Outline: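 Genetically altered yeast (DNA damage repair defect) treated with compound; inhibition calculated relative to vehicle.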

[2] = NCI Yeast Anticancer Drug Screen. Data for the wt1 strain (AID 149);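 further: 0% = growth of vehicle-treated wt1 cultures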; conditions: S. cerevisiae wt1 strain (SPY 50644) growth inhibition, hits give high values
Outline: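 Measured: growth of wt1 yeast under compound versus vehicle treatment, reported as inhibition.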

[3] = NCI Yeast Anticancer Drug Screen. Data for the rad50EPP+ strain (AID 151);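 further: 0% = growth of vehicle-treated control cultures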; conditions: S. cerevisiae rad50 mutant strain, hits give high values
Outline: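 Strain rad50EPP+; compound exposure; % growth inhibition vs vehicle.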

[4] = NCI Yeast Anticancer Drug Screen. Data for the rad50 strain (AID 155);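 further: 0% = growth of vehicle-only cultures of the same strain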; conditions: S. cerevisiae rad50 strain growth inhibition, hits give high values
Outline: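 Growth of the mutant yeast was measured after compound exposure and referenced to vehicle-treated cultures.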

[5] = NCI Yeast Anticancer Drug Screen. Data for the mec2-1 strain (AID 157); conditions: S. cerevisiae mec2-1 strain, hits give high values
Outline: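 Cells of the genetically defined mec2-1 yeast strain are incubated with test compound. Inhibition of growth is calculated against vehicle-treated controls.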

[6] = NCI Yeast Anticancer Drug Screen. Data for the rad14 strain (AID 159);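 further: 0% = growth of vehicle-treated control cultures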; conditions: S. cerevisiae rad14 strain growth inhibition, hits give high values
Outline: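 Here, inhibition of yeast growth was measured after compound exposure, using a strain with a genetic defect in DNA damage repair and vehicle-treated cultures as the reference.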

[7] = NCI Yeast Anticancer Drug Screen. Data for the sgs1 mgt1 strain (AID 161);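 further: 0% = growth of cultures given vehicle only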; conditions: S. cerevisiae sgs1 mgt1 strain, hits give high values
Outline: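 Genetically altered yeast, compound exposure, growth inhibition relative to vehicle.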

[8] = NCI Yeast Anticancer Drug Screen. Data for the CLN2oe strain (AID 163);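 further: 0% = growth of vehicle-only control cultures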; conditions: S. cerevisiae CLN2oe strain, hits give high values
Outline: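 Strain altered in cell-cycle control, incubated with compound; growth compared to solvent-treated controls.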

[9] = NCI Yeast Anticancer Drug Screen. Data for the cln2 rad14 strain (AID 165);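 further: 0% = growth equal to vehicle treated cultures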; conditions: S. cerevisiae cln2 rad14 strain, hits give high values
Outline: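 The screen exposed genetically defined yeast (cln2 rad14) to test compounds and scored growth inhibition relative to vehicle-treated controls.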

[10] = NCI Yeast Anticancer Drug Screen. Data for the bub3 strain (AID 167); conditions: S. cerevisiae bub3 mutant strain, hits give high values
Outline: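 Whole-cell yeast assay. The mutant strain was incubated with compounds, and growth inhibition was determined by comparison with vehicle-treated cells.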

[11] = NCI Yeast Anticancer Drug Screen. Data for the wt2 strain (AID 169);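 further: 0% = growth of vehicle-treated yeast cultures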; conditions: S. cerevisiae wt2 strain growth inhibition, hits give high values
Outline: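 Steps: yeast strain treated with compound; growth recorded; inhibition calculated relative to cultures given vehicle alone.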

[12] = NCI Yeast Anticancer Drug Screen. Data for the mlh1 strain (AID 171);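 further: 0% = growth of vehicle-treated control cultures of the same strain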; conditions: S. cerevisiae mlh1 strain growth inhibition, hits give high values
Outline: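 Yeast screen: mutant strain plus compound, growth scored against vehicle control wells.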

[13] = NCI Yeast Anticancer Drug Screen. Data for the sgs1 strain (AID 173);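 further: 0% = growth of vehicle-only control cultures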; conditions: S. cerevisiae sgs1 mutant, hits give high values
Outline: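 Inhibition of yeast growth served as the measure. The mutant strain was treated with each compound, and growth was normalised to cultures receiving vehicle alone.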

[14] = NCI Yeast Anticancer Drug Screen. Data for the mlh1 rad18 strain (AID 175); conditions: S. cerevisiae mlh1 rad18 strain growth inhibition, hits give high values
Outline: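 Compound-treated yeast growth, normalised to vehicle controls. Strain bears defined DNA repair mutations.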

[15] = NCI Yeast Anticancer Drug Screen. Data for the rad18 strain (AID 177); conditions: S. cerevisiae rad18 mutant growth inhibition, hits give high values
Outline: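 Inhibition values reflect reduced yeast growth compared with vehicle-treated controls, using a strain engineered with a DNA damage repair defect.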

[16] = at 5.0 µM (retest, dose inferred, filed as 0.5)
[17] = at 50.0 µM (retest, dose inferred, filed as 5.0)

Measured: growth inhibition

CCCCCCCCN1C(=O)c2ccccc2C1=O
inactive: [1]; at 1.2 µM 0% | [1]; at 3.7 µM 0% | [1]; at 11.0 µM 5% | [1]; at 33.0 µM 10% | [1]; at 100.0 µM 6% | [2]; at 1.2 µM -2% | [2]; at 3.7 µM -1% | [2]; at 11.0 µM -1% | [2]; at 33.0 µM -4% | [2]; at 100.0 µM -6% | [3]; at 1.2 µM 2% | [3]; at 3.7 µM 9% | [3]; at 11.0 µM 14% | [3]; at 33.0 µM 18% | [3]; at 100.0 µM 42% | [4]; at 1.2 µM 0% | [4]; at 3.7 µM 3% | [4]; [16] 20% | [4]; at 11.0 µM 6% | [4]; at 33.0 µM 10% | [4]; [17] 15% | [4]; at 50.0 µM 39.5% | [4]; at 100.0 µM -2% | [5]; at 1.2 µM -3% | [5]; at 3.7 µM -4% | [5]; [16] -7% | [5]; at 11.0 µM -5% | [5]; at 33.0 µM -4% | [5]; [17] 13% | [5]; at 50.0 µM 50% | [5]; at 100.0 µM 0% | [6]; at 1.2 µM -2% | [6]; at 3.7 µM 0% | [6]; at 11.0 µM 6% | [6]; at 33.0 µM 14% | [6]; at 100.0 µM 18% | [7]; [16] 1% | [7]; [17] 36% | [8]; at 1.2 µM -2% | [8]; at 3.7 µM 0% | [8]; at 11.0 µM -1% | [8]; at 33.0 µM -2% | [8]; at 100.0 µM -1% | [9]; [16] -15% | [9]; [17] -7% | [9]; at 50.0 µM -91.1% | [10]; at 1.2 µM 2% | [10]; at 3.7 µM 4% | [10]; [16] 8% | [10]; at 11.0 µM 21% | [10]; at 33.0 µM 39% | [10]; [17] 40% | [10]; at 100.0 µM 50% | [11]; at 1.2 µM -2% | [11]; at 3.7 µM -3% | [11]; at 11.0 µM -4% | [11]; at 33.0 µM -5% | [11]; at 100.0 µM -4% | [12]; at 1.2 µM 0% | [12]; at 3.7 µM 0% | [12]; at 11.0 µM 3% | [12]; at 33.0 µM 7% | [12]; at 100.0 µM 14% | [13]; at 1.2 µM -3% | [13]; at 3.7 µM -1% | [13]; at 11.0 µM 0% | [13]; at 33.0 µM 4% | [13]; at 100.0 µM 13% | [14]; [16] -2% | [14]; [17] 62% | [15]; at 1.2 µM -2% | [15]; at 3.7 µM -3% | [15]; at 11.0 µM -2% | [15]; at 33.0 µM 4% | [15]; at 100.0 µM 14%
active: [7]; at 50.0 µM 78.7% | [10]; at 50.0 µM 89.5% | [14]; at 50.0 µM 91%

O=C1OC2C(O)COC2(OCc2c[nH]c3ccccc23)C1O (stereo not drawn) (tested in a mixture with another compound)
inactive: [1]; at 1.2 µM -2% | [1]; at 3.7 µM -1% | [1]; at 11.0 µM 1% | [1]; at 33.0 µM 24% | [2]; at 1.2 µM -1% | [2]; at 3.7 µM -1% | [2]; at 11.0 µM 0% | [2]; at 33.0 µM 12% | [3]; at 1.2 µM -5% | [3]; at 3.7 µM 3% | [3]; at 11.0 µM 7% | [3]; at 33.0 µM 14% | [3]; at 100.0 µM 15% | [4]; at 1.2 µM 2% | [4]; at 3.7 µM 5% | [4]; [16] 1% | [4]; at 11.0 µM 19% | [4]; at 33.0 µM 26% | [4]; [17] 15% | [4]; at 50.0 µM 66.4% | [5]; at 1.2 µM 0% | [5]; at 3.7 µM 1% | [5]; [16] -3% | [5]; at 11.0 µM 1% | [5]; at 33.0 µM 12% | [5]; [17] 22% | [5]; at 50.0 µM 49.1% | [6]; at 1.2 µM -2% | [6]; at 3.7 µM 2% | [6]; at 11.0 µM 4% | [6]; at 33.0 µM 30% | [7]; [16] -3% | [7]; [17] 48% | [7]; at 50.0 µM 66.5% | [8]; at 1.2 µM 1% | [8]; at 3.7 µM 1% | [8]; at 11.0 µM 0% | [8]; at 33.0 µM 9% | [8]; at 100.0 µM 54% | [9]; [16] -2% | [9]; [17] 36% | [9]; at 50.0 µM 42.4% | [10]; at 1.2 µM 0% | [10]; at 3.7 µM 3% | [10]; [16] -1% | [10]; at 11.0 µM 3% | [10]; at 33.0 µM 22% | [10]; [17] 46% | [10]; at 50.0 µM 6.5% | [11]; at 1.2 µM -2% | [11]; at 3.7 µM 7% | [11]; at 11.0 µM 0% | [11]; at 33.0 µM 5%
active: [1]; at 100.0 µM 84% | [2]; at 100.0 µM 88% | [4]; at 100.0 µM 95% | [5]; at 100.0 µM 91% | [6]; at 100.0 µM 95% | [10]; at 100.0 µM 92% | [11]; at 100.0 µM 75%
